According to PubChem BioAssay:
For part of these data: Measured potencies and affinities stand elsewhere. Calls of active or inactive are those of the source. Unless noted, no rule for the calls is given here.

Legend:
[1] = antimalarial activity against Dd2 strain (AID 2302;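 active = growth inhibition above 50% at the single 2 µM test dose, taken to imply half-maximal potency below 2 µM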;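 also: 0% = DMSO untreated growth and 100% = chloroquine plus artemisinin killed control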); details: P. falciparum Dd2 in RBCs, LDH growth readout, 72 h; at 2 µM; active compounds read high
[2] = human hepatoma cell viability loss – ATP luminescence, cytotoxicity control for P. falciparum antimalarial project, primary screen (AID 2303;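 active = inhibition above 50%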;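 also: 0% = DMSO wells and 100% = digitonin-killed cells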); details: HepG2 viability, 24-48 h, at 10 µM, active compounds read high
[3] = biological target: L-lactate dehydrogenase (Plasmodium falciparum (isolate CDC / Honduras)) (UniProt Q27743); assay: PfLDH activity inhibition – cell lysate, 3D7 strain, counter-screen for P. falciparum growth inhibition project (AID 2304);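 also: 0% = vehicle and 100% = reference inhibitor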; details: P. falciparum 3D7 crude extract, LDH APAD/NBT absorbance; at 2 µM; active compounds read high
[4] = inhibition of 3D7 malaria parasite growth – strain 3D7 (AID 2306);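 also: 0% = DMSO wells and 100% = chloroquine plus artemisinin control wells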; details: P. falciparum 3D7 erythrocytic growth, LDH absorbance, 72 h; at 2 µM; active compounds read high
[5] = biological target: Calcium-dependent protein kinase 1 (Plasmodium falciparum (isolate 3D7)) (UniProt P62344); assay: PfCDPK1 kinase inhibitors, biochemical, TCAMS library (AID 1159585; cut-off not given, nearly all actives have IC50 up to about 0.98 µM;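 also: inhibitors leave more ATP so luminescence rises with inhibition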); details: recombinant PfCDPK1, Kinase-Glo ATP depletion luminescence
[6] = biological target: Plasmodium falciparum protein kinase 6 (PK6, PF3D7_1337100) (UniProt Q8IDW1); assay: PfPK6 kinase inhibitors, biochemical, TCAMS library (AID 1159586); details: recombinant PfPK6, Kinase-Glo ATP depletion luminescence
[7] = biological target: Protein kinase 7 (PK7), Plasmodium falciparum 3D7 (PF3D7_0213400) (UniProt Q7YTF7); assay: inhibition of Plasmodium PK7 catalytic activity – biochemical, TCAMS antimalarial set, Kinase-Glo luminescence (AID 1159587); details: recombinant PfPK7, Kinase-Glo ATP depletion luminescence
[8] = biological target: Calcium-dependent protein kinase 4 (Plasmodium falciparum (isolate 3D7)) (UniProt Q8IBS5); assay: PfCDPK4 kinase inhibitors, biochemical, TCAMS library (AID 1159588; cut-off not given, nearly all actives have IC50 up to about 0.91 µM); details: recombinant PfCDPK4, Kinase-Glo ATP depletion luminescence
Sequence of Calcium-dependent protein kinase 4 (Plasmodium falciparum (isolate 3D7)) (Q8IBS5 whole entry, looked up): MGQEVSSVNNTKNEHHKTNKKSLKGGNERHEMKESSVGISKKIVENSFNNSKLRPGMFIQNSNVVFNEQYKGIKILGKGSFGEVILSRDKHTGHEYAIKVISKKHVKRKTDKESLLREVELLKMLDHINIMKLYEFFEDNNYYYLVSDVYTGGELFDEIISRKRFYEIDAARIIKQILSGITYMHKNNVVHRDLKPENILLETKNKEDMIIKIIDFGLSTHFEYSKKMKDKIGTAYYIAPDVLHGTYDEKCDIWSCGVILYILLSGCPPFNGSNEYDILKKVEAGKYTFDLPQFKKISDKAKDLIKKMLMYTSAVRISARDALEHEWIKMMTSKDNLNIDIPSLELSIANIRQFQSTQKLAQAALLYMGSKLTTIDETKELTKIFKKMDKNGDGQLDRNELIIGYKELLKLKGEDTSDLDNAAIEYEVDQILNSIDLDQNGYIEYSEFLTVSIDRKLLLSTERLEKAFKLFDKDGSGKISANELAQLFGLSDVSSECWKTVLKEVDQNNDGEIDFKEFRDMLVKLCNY

Sequence of Protein kinase 7 (PK7), Plasmodium falciparum 3D7 (PF3D7_0213400) (Q7YTF7 1-343): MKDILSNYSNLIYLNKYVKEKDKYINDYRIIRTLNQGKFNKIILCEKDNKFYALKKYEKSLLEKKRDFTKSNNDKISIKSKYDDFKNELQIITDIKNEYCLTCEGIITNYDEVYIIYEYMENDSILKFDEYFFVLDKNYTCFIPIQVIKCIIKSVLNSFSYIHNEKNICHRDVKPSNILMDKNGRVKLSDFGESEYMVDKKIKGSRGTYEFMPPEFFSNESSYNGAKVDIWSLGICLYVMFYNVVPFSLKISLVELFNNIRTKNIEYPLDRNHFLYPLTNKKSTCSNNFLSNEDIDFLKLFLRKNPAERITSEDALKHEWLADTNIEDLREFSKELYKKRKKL
Sequence of Calcium-dependent protein kinase 1 (Plasmodium falciparum (isolate 3D7)) (P62344 whole entry, looked up): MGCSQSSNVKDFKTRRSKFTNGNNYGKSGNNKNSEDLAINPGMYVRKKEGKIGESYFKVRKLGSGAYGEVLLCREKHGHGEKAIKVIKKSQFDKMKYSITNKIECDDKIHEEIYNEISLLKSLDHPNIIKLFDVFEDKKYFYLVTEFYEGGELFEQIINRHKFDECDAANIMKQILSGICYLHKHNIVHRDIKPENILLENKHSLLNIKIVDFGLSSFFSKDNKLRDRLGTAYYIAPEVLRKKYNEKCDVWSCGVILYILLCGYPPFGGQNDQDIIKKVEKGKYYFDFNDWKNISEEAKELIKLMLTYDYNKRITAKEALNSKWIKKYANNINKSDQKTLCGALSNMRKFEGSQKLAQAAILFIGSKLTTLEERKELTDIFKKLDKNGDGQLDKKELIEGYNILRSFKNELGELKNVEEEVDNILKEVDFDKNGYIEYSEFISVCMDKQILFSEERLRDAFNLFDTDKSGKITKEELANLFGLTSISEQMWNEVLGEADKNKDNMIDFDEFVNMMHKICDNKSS
Sequence of L-lactate dehydrogenase (Plasmodium falciparum (isolate CDC / Honduras)) (Q27743 whole entry, looked up): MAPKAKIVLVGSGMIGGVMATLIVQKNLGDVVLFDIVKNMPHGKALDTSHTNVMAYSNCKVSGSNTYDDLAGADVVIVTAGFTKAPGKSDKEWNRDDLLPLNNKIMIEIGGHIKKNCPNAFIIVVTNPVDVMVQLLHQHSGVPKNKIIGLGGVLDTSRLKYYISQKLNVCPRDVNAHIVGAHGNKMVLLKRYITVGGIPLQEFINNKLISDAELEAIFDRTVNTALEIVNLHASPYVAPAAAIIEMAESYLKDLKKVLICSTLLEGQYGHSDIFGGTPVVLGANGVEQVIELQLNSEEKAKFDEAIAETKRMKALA
Sequence of Plasmodium falciparum protein kinase 6 (PK6, PF3D7_1337100) (Q8IDW1 1-305): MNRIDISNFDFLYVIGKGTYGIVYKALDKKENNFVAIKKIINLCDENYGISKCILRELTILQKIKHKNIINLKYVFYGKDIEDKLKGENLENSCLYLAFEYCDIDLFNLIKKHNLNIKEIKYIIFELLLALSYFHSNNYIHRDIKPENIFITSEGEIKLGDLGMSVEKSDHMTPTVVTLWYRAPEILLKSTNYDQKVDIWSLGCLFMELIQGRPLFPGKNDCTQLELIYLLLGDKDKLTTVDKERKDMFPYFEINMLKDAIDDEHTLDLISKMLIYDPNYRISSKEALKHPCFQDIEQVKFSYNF

CCN1CCN(CCNc2c3ccccc3nc3ccccc23)CC1
inactive: growth inhibition [1] 8% | inhibition [2] 45% | inhibition [3] 0% | outcome [5] | outcome [6] | outcome [7] | outcome [8]
active: growth inhibition [4] 93%

COc1ccc(C=NNc2cc(C)nc3ccccc23)cc1OC
active: growth inhibition [4] 91%
inactive: growth inhibition [1] 8% | inhibition [2] 19% | inhibition [3] -1% | outcome [5] | outcome [6] | outcome [7] | outcome [8]

O=C(NCCCCN1CCC(c2ccc3c(c2OCc2ccccn2)CCCC3)CC1)c1ccc(NC(=O)c2ccc(Cl)cc2)cc1
active: growth inhibition [1] 70% | growth inhibition [4] 101%
inactive: inhibition [2] 31% | inhibition [3] -3% | outcome [5] | outcome [6] | outcome [7] | outcome [8]

CCOC(=O)c1ccc(NC(=O)N(Cc2ccc(-c3ccc(CN4CCNCC4)cc3)cc2)C2CCN(Cc3ccccc3)CC2)cc1
inactive: inhibition [2] 14% | inhibition [3] 3% | outcome [5] | outcome [6] | outcome [7] | outcome [8]
active: growth inhibition [1] 93% | growth inhibition [4] 102%

Cc1ccc2cc(NC(=O)c3cccc(C(=O)Nc4ccc5nc(C)ccc5c4)n3)ccc2n1
active: growth inhibition [4] 92%
inactive: growth inhibition [1] 23% | inhibition [2] 21% | inhibition [3] 4% | outcome [5] | outcome [6] | outcome [7] | outcome [8]

COc1cc(Br)c(S(=O)(=O)n2cc(CN3CCC(N)CC3)c3cc(Cl)ccc32)cc1OC
inactive: growth inhibition [1] 32% | inhibition [2] 27% | inhibition [3] -4% | outcome [5] | outcome [6] | outcome [7] | outcome [8]
active: growth inhibition [4] 99%

CCCNC(=O)C1Cc2c([nH]c3cc(Br)ccc23)C2(CCN(CCc3ccccc3)CC2)N1 (configuration not stated)
active: growth inhibition [4] 92%
inactive: growth inhibition [1] 26% | inhibition [2] 15% | inhibition [3] -1% | outcome [5] | outcome [6] | outcome [7] | outcome [8]

NCC1CCCN1Cc1ccc(-c2ccc(-c3nc4ccc(F)cc4[nH]3)cc2)cc1 (configuration not stated)
active: growth inhibition [1] 100% | growth inhibition [4] 102%
inactive: inhibition [2] 31% | inhibition [3] -3% | outcome [5] | outcome [6] | outcome [7] | outcome [8]

CCCCCc1cc(OC(=O)CCCN(CC)CC)c2c(c1)OC(C)(C)C=C2C1=CCN(Cc2ccc3ccccc3c2)CC1
active: growth inhibition [1] 92% | inhibition [2] 94% | growth inhibition [4] 100%
inactive: inhibition [3] -2% | outcome [5] | outcome [6] | outcome [7] | outcome [8]

O=C(COc1cnc2ccccc2n1)Nc1ccccc1Sc1ccc(Cl)cc1
active: growth inhibition [1] 100% | growth inhibition [4] 100%
inactive: inhibition [2] 6% | inhibition [3] 6% | outcome [5] | outcome [6] | outcome [7] | outcome [8]

CN1c2ccc([N+](=O)[O-])cc2C(C)(C)C12C=Cc1cc(Br)cc([N+](=O)[O-])c1O2 (configuration not stated)
inactive: inhibition [2] -8% | inhibition [3] 1% | outcome [5] | outcome [6] | outcome [7] | outcome [8]
active: growth inhibition [1] 99% | growth inhibition [4] 101%

Fc1ccc2nc(-c3cccc(-c4cccc(CNCCN5CCNCC5)c4)c3)[nH]c2c1
active: growth inhibition [4] 94%
inactive: growth inhibition [1] 4% | inhibition [2] 18% | inhibition [3] -9% | outcome [5] | outcome [6] | outcome [7] | outcome [8]

O=C(Nc1cccc(CN2CCN(C(=O)c3cccc(F)c3)CC2)c1)c1cccs1
inactive: inhibition [2] 17% | inhibition [3] 1% | outcome [5] | outcome [6] | outcome [7] | outcome [8]
active: growth inhibition [1] 95% | growth inhibition [4] 95%

N#Cc1cccc(CN(Cc2ccc(Cl)c(Cl)c2)S(=O)(=O)c2cccc([N+](=O)[O-])c2)c1
active: growth inhibition [1] 73% | growth inhibition [4] 100%
inactive: inhibition [2] 3% | inhibition [3] -8% | outcome [5] | outcome [6] | outcome [7] | outcome [8]

COc1cc(Br)ccc1N1CCN(CCCCNC(=O)c2ccc(NC(=O)c3ccc(Cl)cc3)cc2)CC1
active: inhibition [2] 55% | growth inhibition [4] 96%
inactive: growth inhibition [1] 33% | inhibition [3] 1% | outcome [5] | outcome [6] | outcome [7] | outcome [8]

CCCCCCCCn1ccc(=N)cc1
active: growth inhibition [1] 84% | growth inhibition [4] 91%
inactive: inhibition [2] 49% | inhibition [3] -5% | outcome [5] | outcome [6] | outcome [7] | outcome [8]

CCCCCCN1CCCN(Cc2ccc(C(=O)Nc3ccc(Cl)cc3)cc2)CC1
inactive: inhibition [3] 3% | outcome [5] | outcome [6] | outcome [7] | outcome [8]
active: growth inhibition [1] 54% | inhibition [2] 50% | growth inhibition [4] 89%

COCCNC(=O)c1ccc(OC2CCN(Cc3ccc(F)c(F)c3)CC2)c(Cl)c1
inactive: inhibition [2] 8% | inhibition [3] -2% | outcome [5] | outcome [6] | outcome [7] | outcome [8]
active: growth inhibition [1] 73% | growth inhibition [4] 88%

NC(=O)C1CCN(Cc2ccc(-c3ccc(-c4nc5ccc(C(F)(F)F)cc5[nH]4)cc3)cc2)CC1
active: growth inhibition [1] 90% | growth inhibition [4] 100%
inactive: inhibition [2] 25% | inhibition [3] -1% | outcome [5] | outcome [6] | outcome [7] | outcome [8]

CCCC(C)C(=O)N1CCOC(COCc2cccc(C(F)(F)F)c2)(c2ccc(Cl)cc2)C1 (configuration not stated)
active: growth inhibition [1] 91% | growth inhibition [4] 97%
inactive: inhibition [2] 2% | inhibition [3] 0% | outcome [5] | outcome [6] | outcome [7] | outcome [8]

O=C(NCc1cccc(C(F)(F)F)c1)[C@@H]1CCCN1C(=O)c1ccc(O)c(-c2ccc(Cl)c(Cl)c2)c1
active: growth inhibition [1] 97% | growth inhibition [4] 99%
inactive: inhibition [2] -3% | inhibition [3] 2% | outcome [5] | outcome [6] | outcome [7] | outcome [8]

CC(C)[C@H](NC(=O)c1ccc(O)c(-c2ccc(Cl)c(Cl)c2)c1)C(=O)NCCN(C)C
inactive: growth inhibition [1] 1% | inhibition [2] -4% | inhibition [3] -3% | outcome [5] | outcome [6] | outcome [7] | outcome [8]
active: growth inhibition [4] 92%

CN1CCN=C1c1ccc(NC(=O)Nc2ccc(C3=NCCN3C)cc2)cc1
inactive: inhibition [2] 7% | inhibition [3] -1% | outcome [5] | outcome [6] | outcome [7] | outcome [8]
active: growth inhibition [1] 69% | growth inhibition [4] 85%

CN(C)CC1c2[nH]c3ccccc3c2CCN1C(=O)Nc1ccc(Cl)c(Cl)c1 (configuration not stated)
inactive: growth inhibition [1] 32% | inhibition [3] -6% | outcome [5] | outcome [6] | outcome [7] | outcome [8]
active: inhibition [2] 99% | growth inhibition [4] 90%

O=C(NCc1ccccc1)Nc1ccc(-c2ccc(-c3nc4ccc(C(F)(F)F)cc4[nH]3)cc2)cc1
active: growth inhibition [4] 99%
inactive: growth inhibition [1] 23% | inhibition [2] 40% | inhibition [3] 4% | outcome [5] | outcome [6] | outcome [7] | outcome [8]

CC(C)CN1CCCN(Cc2cccc(NC(=O)c3cc4ccccc4s3)c2)CC1
active: growth inhibition [4] 87%
inactive: growth inhibition [1] 6% | inhibition [2] 5% | inhibition [3] 0% | outcome [5] | outcome [6] | outcome [7] | outcome [8]

c1ccc2[nH]c(-c3ccc(-c4ccc(CN5CCCCC5)cc4)s3)nc2c1
active: growth inhibition [1] 69% | growth inhibition [4] 102%
inactive: inhibition [2] 41% | inhibition [3] 2% | outcome [5] | outcome [6] | outcome [7] | outcome [8]

CCc1c(CCNCCCCCCNCc2ccc3c(c2CC)OCO3)ccc(OC)c1OC
inactive: growth inhibition [1] 19% | inhibition [2] 38% | inhibition [3] 6% | outcome [5] | outcome [6] | outcome [7] | outcome [8]
active: growth inhibition [4] 100%

COc1cccc2sc(N3CCN(C(=O)c4ccc([N+](=O)[O-])o4)CC3)nc12
inactive: inhibition [2] -17% | inhibition [3] 1% | outcome [5] | outcome [6] | outcome [7] | outcome [8]
active: growth inhibition [1] 67% | growth inhibition [4] 95%

Cc1cccc(Cn2c(Cc3ccccc3)nnc2Sc2ccc([N+](=O)[O-])c(C#N)c2)c1
inactive: growth inhibition [1] 3% | inhibition [2] 17% | inhibition [3] -2% | outcome [5] | outcome [6] | outcome [7] | outcome [8]
active: growth inhibition [4] 91%

CC(Cc1ccc(CNC(=O)NCc2ccc(CC(C)NCCc3cccc(Cl)c3)cc2)cc1)NCCc1cccc(Cl)c1 (configuration not stated)
inactive: growth inhibition [1] 44% | inhibition [3] -4% | outcome [5] | outcome [6] | outcome [7] | outcome [8]
active: inhibition [2] 100% | growth inhibition [4] 100%

CC(N)(Cc1ccc(O)cc1)c1nn[nH]n1 (configuration not stated)
inactive: growth inhibition [1] 2% | inhibition [2] 7% | inhibition [3] 4% | outcome [5] | outcome [6] | outcome [7] | outcome [8]
active: growth inhibition [4] 93%

O=C(Nc1ccc(S(=O)(=O)N2CCOCC2)cc1)c1cc(-c2cc(Cl)ccc2O)n[nH]1
inactive: inhibition [2] 40% | inhibition [3] -3% | outcome [5] | outcome [6] | outcome [7] | outcome [8]
active: growth inhibition [1] 59% | growth inhibition [4] 96%

CO/C(=C\C=C\c1cc2cc(Cl)c(Cl)cc2[nH]1)C(=O)NCCCN1CC(C)N(C)CC1C (configuration not stated)
active: growth inhibition [1] 73% | growth inhibition [4] 92%
inactive: inhibition [2] 38% | inhibition [3] -2% | outcome [5] | outcome [6] | outcome [7] | outcome [8]

CCCCCCCN(Cc1ccc(OC(C)(C)C(=O)OCC)cc1)C(=O)Nc1ccccc1OCC
inactive: inhibition [2] -5% | inhibition [3] -3% | outcome [5] | outcome [6] | outcome [7] | outcome [8]
active: growth inhibition [1] 94% | growth inhibition [4] 93%

O=C(CC(c1ccccc1)c1ccccc1O)N1CCOCC1 (configuration not stated)
active: growth inhibition [4] 84%
inactive: growth inhibition [1] 5% | inhibition [2] 30% | inhibition [3] 0% | outcome [5] | outcome [6] | outcome [7] | outcome [8]

CC1(C)N=C(N)N=C(N)N1c1ccccc1
active: growth inhibition [4] 98%
inactive: growth inhibition [1] 1% | inhibition [2] 16% | inhibition [3] -4% | outcome [5] | outcome [6] | outcome [7] | outcome [8]

CCN(CCNC(=O)C1CCN(c2cc(-c3cccc(C)c3)ncn2)CC1)Cc1ccccc1
active: growth inhibition [1] 72% | growth inhibition [4] 83%
inactive: inhibition [2] 24% | inhibition [3] 2% | outcome [5] | outcome [6] | outcome [7] | outcome [8]

CCc1cn2c3c(cc(C(=O)N[C@@H](Cc4ccccc4)[C@H](O)CNC4CCC4)cc13)N(C)S(=O)(=O)CC2
active: growth inhibition [1] 98% | growth inhibition [4] 98%
inactive: inhibition [2] -4% | inhibition [3] -3% | outcome [5] | outcome [6] | outcome [7] | outcome [8]
